According to PubChem BioAssay AID1645856 (Buhrlage Lab, Dana-Farber Cancer Institute and Novartis …, 2021):
The campaign covered roughly 47,000 compounds. About 510 (1.1%) were called active. Rule as the data show it: active = inhibition above about 30%; inactive = the rest. The entries come from a sample that favours actives as a whole.

target: Ubiquitin carboxyl-terminal hydrolase 10 (Homo sapiens) (UniProt Q14694); experiment: blocks human USP10 ubiquitin-rhodamine cleavage (AID 1645856); conditions: purified USP10, Ub-rhodamine fluorescence, 60 min; at 20 µM; active compounds read high
Sequence (Q14694 whole entry, looked up): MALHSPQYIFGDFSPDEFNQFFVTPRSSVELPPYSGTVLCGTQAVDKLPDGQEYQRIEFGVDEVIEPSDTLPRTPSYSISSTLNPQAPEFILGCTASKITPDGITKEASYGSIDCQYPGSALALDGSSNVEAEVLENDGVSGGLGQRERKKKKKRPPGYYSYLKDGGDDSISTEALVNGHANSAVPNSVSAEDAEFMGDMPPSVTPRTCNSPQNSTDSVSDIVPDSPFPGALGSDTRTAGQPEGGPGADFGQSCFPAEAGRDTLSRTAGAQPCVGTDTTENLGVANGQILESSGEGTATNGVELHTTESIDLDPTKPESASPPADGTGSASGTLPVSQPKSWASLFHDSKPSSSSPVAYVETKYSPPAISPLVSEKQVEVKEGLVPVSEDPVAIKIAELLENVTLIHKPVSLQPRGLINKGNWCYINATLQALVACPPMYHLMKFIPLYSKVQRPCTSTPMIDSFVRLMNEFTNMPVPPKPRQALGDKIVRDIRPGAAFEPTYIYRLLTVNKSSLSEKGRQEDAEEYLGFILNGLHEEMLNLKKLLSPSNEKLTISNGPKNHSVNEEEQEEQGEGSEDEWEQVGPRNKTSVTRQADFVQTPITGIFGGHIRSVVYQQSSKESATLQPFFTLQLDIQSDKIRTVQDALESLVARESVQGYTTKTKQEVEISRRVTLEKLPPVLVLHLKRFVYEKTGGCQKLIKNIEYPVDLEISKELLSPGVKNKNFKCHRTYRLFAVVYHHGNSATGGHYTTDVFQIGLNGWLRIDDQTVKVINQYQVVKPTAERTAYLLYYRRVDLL

inhibition, inactive:
Cc1ccc(N2CC(c3nnc(NC(=O)CCCc4ccccc4)s3)CC2=O)cc1 (stereo unspecified) 8.86%, O=C(c1ccccn1)N1CCC(c2nc3ccccc3cc2C(=O)N2CCCC2)CC1 -0.709%, COc1cccc(C2c3[nH]c4ccccc4c3C[C@@H]3C(=O)N(CC4CCCO4)CC(=O)N23)c1 (stereo partly specified) -6.67%, COc1ccccc1C(=O)Nc1cccc(Oc2ccccc2)c1 11.9%, COc1ccc(C(=O)Cn2nc(C)cc2C)cc1 -2.02%, Cc1nn(CCC(=O)Nc2ccc(C#N)cc2)c(C)c1S(=O)(=O)N1CCOCC1 7.2%, COCCCn1c(C(=O)NCC(=O)OC(C)C)cc2c(=O)n3cccc(C)c3nc21 3.16%, COc1cccc(NS(=O)(=O)c2ccc(-c3coc(C)n3)cc2)c1 2.04%, FC(F)(F)c1cccc(CN2CCCn3c(nc4ccccc43)C2)c1 -0.144%, CCc1noc(-c2ccnc(-n3ncc(C(=O)N4CCC(C)CC4)c3C)c2)n1 -0.304%, CC(OC(=O)c1cn(-c2ccccc2)nc1-c1cccnc1)C(=O)Nc1cccc(S(=O)(=O)N(C)C)c1 (stereo unspecified) -8.1%, CC(=O)N1CCc2cc(C(O)CN3CCN(c4ccccc4)CC3)ccc21 (stereo unspecified) 1.48%, Cc1ccc(S(=O)(=O)N2CCCC(c3nc(-c4ccc(=O)[nH]c4)no3)C2)cc1 (stereo unspecified) 0.0273%, O=C(c1ccccc1Cl)N(c1ccccn1)c1ccccn1 -2.33%, CCC(C(=O)NC1CCCC1)N(C(=O)Cn1nnc(-c2ccc(C)cc2)n1)c1cccc(O)c1 (stereo unspecified) 1.22%, Cc1nn(-c2cccc(Cl)c2)c2c1C(C(=O)c1ccc3c(c1)OCCO3)CC(=O)N2 (stereo unspecified) -1.54%, Cn1c(N2CCN(C(=O)c3ccc(F)cc3)CC2)cc(=O)n(C)c1=O -3.62%, Cc1ccc(S(=O)(=O)N2CCC(c3nc(C(=O)N(C)C)c(C)o3)CC2)cc1C -0.0972%, O=S(=O)(Cc1ccccc1)N1CCC2(CCN(Cc3cccc(F)c3)C2)C1 (stereo unspecified) -2.23%, CCOc1ccc(-c2noc(-c3nn(-c4cccc(OC)c4)ccc3=O)n2)cc1 7.86%, CCc1nnc(-c2cc(S(=O)(=O)Nc3ccccc3F)c[nH]2)o1 -2.11%, O=C1NCCCn2cc(S(=O)(=O)NCc3ccc4c(c3)OCO4)cc21 -0.173%, COc1cccc(CCN2CCOc3nc4c(C)cccc4cc3C2)c1OC 1.85%, COc1ccc(-c2cc(C(=O)NCCCN3CCCC3=O)c3ccccc3n2)cc1OC -3.65%, O=C(COC(=O)C1CCN(S(=O)(=O)c2c(Cl)cccc2Cl)CC1)Nc1ccc2c(c1)CCC2 6.62%, CCCCN(C)c1ccc2nnc(CCc3nc(-c4cc(OC)cc(OC)c4)no3)n2n1 -5.1%, Cc1cc(Cl)cc(C)c1OCC(=O)NC1CCCc2ccccc21 (stereo unspecified) -1.09%, O=C(Oc1ccc(Oc2ccccc2)cc1)c1ccc([N+](=O)[O-])cc1 7.41%, CCCCCCSc1ncnc2c1sc1nc(-c3ccccc3)c3c(c12)CC(C)(C)OC3 -3.17%, CC(C)N1CCN(S(=O)(=O)c2cc(-c3nnc(C4CC4)o3)co2)CC1 -5.2%, Cc1ccc(CC(=O)Nc2nnc(C3CC(=O)N(c4ccc(C)c(C)c4)C3)s2)cc1 (stereo unspecified) 15.3%, CCOc1nccnc1N1CCC(N(C)S(=O)(=O)C2CC2)C1 (stereo unspecified) 1.55%, CC(c1ccncc1)n1nccc1NC(=O)c1cccnc1Sc1ccccc1 (stereo unspecified) -7.87%, Cc1noc(C)c1C1CCCN1C(=O)c1c(F)cccc1F (stereo unspecified) 2.21%, CCc1nnc(CN2CCC(C3CCCCCN3C(=O)NC(C)C)CC2)o1 (stereo unspecified) -4.07%, CC1(C(=O)NC2CCCCCC2)Cc2ccccc2C(=O)N1C1CCCCC1 (stereo unspecified) 3.98%, Cc1ccc(Cn2cc(-c3noc(-c4ccccn4)n3)nn2)cc1 7.3%, Cc1nccc(N2CCCC2c2cnc(-c3ncc[nH]3)cn2)n1 (stereo unspecified) -5.73%, O=C(c1ncccn1)N1CCCCC1c1ncc(Cc2cccc(F)c2)o1 (stereo unspecified) 0.0694%, CCn1c(=O)c(C(=O)N2CCN(c3cccc(C)c3)CC2)nc2cccnc21 -3.06%, Cc1cccc(NS(=O)(=O)c2ccc3nnc(C)n3c2)c1 -2.24%, O=C(CN(Cc1ccccc1Cl)S(=O)(=O)c1ccccc1F)NC(c1ccccc1)c1ccccc1 6.49%, O=S1(=O)C=C(CSCCO)c2cc(Cl)ccc21 -1.29%, O=S(=O)(c1cccc2nonc12)N1CCC(n2cccc2)CC1 -1.8%, Cc1ccc(CC(=O)N2CCN(C(=O)c3cc(-c4ccccn4)n[nH]3)CC2)cc1 -1.22%, COc1ccccc1CN1CCC2(CC1)NC(=O)C(CC(C)C)NC2=O (stereo unspecified) 0.757%, CNC(=O)N1C[C@H]2C[C@H](C(=O)Nc3ccc4c(c3)OCO4)[C@@H](C1)O2 -1.52%, C/C=C(\Cl)C1=CC(=O)[C@]23C[C@H]2[C@@]2(C)CO[C@@]1(O)[C@@]3(O)O2 -13.4%, Clc1cc2nc(N3CCN(c4ccccn4)CC3)c3nncn3c2cc1Cl -8.09%, O=C(NCC1CCCO1)c1[nH]c2ccccc2c1Sc1ccc(Cl)cc1 (stereo unspecified) 0.402%, O=S(=O)(c1cc(-c2nnc(C3CC3)o2)co1)N1CCCCC1 -3.39%, O=C1CC(c2ccc(OCc3ccccc3)cc2)c2sccc2N1 (stereo unspecified) 2.63%, Cc1cccc(-c2nnc(-c3cccc(S(=O)(=O)N4CCCC4)c3)o2)c1 3.94%, O=C(NCC1CCCCC1)C1CCN(C2=NS(=O)(=O)c3ccccc32)CC1 -1.45%, CCc1cccc(C)c1NC(=O)CSc1nc2c(c(=O)[nH]1)CCCC2 0.855%, CCN1CCN(Cc2nc(-c3ccc(N4CCCCC4)nc3)no2)CC1 0.502%, COC(=O)C1CCN(C(=O)CC[C@H]2CNC(=O)[C@@H]3[C@@H](CCN3Cc3ccc(C)cc3)N2C)CC1 1.61%, Cc1ncccc1Oc1nccnc1C1CCNCC1 0.116%, Cc1ccc(N2CC(C(=O)N3CCC(C(=O)Nc4ccc(F)cc4F)CC3)CC2=O)cc1 (stereo unspecified) -5.34%, Fc1ccccc1CSc1nnc(C2CCNCC2)o1 -2.32%, O=c1ccc(S(=O)(=O)N2CCOCC2)cn1Cc1ccccc1 -0.385%, CN1Cc2cccc(C(=O)N(C)c3nc4c(s3)CCc3occc3-4)c2C1=O -0.411%, COc1ccc(NC(=O)CC2C(=O)NCCN2C(=O)Nc2ccc(F)cc2)cc1 (stereo unspecified) -0.861%, O=C(CCCn1c(=O)c2ccccc2n(Cc2ccccc2F)c1=O)NC1CCCC1 8.78%, O=C(NCc1ccco1)N1CCC2(CC1)Nc1ccccc1-n1cccc12 0.0863%, Cc1cc(-c2ccccc2C(=O)O)nc(C2CCCNC2)n1 (stereo unspecified) 1.65%, CCOC(=O)C1CCN(C(=O)c2cnc(Nc3ccc(C)c(Cl)c3)c3ccccc23)CC1 6.16%, Cc1cccc(Nc2nc(N3CCOCC3)nc3c2cnn3C)c1 -3.81%, COCCNC(=O)c1cccc(C2CCCN(C(=O)Nc3ccccc3)C2)c1 (stereo unspecified) 6.54%, Cn1c(=O)[nH]c(=O)c2c1nc(N1CCCCCC1)n2CCCSc1nc2ccccc2s1 20.1%, Cc1cccc(-n2c3c(c(=O)[nH]c2=O)CN(Cc2ccco2)CN3)c1C -1.97%, O=C(O)C1CCCN1C1=NS(=O)(=O)c2ccccc21 (stereo unspecified) 0.971%, COc1cccc(CNC(=O)c2ccc3c(=O)nc4c(-c5ccccc5)n[nH]n4c3c2)c1 17.4%, CC(C)n1c(C2CCN(C(=O)Nc3ccc4c(c3)CCC4)C2)nc2ccncc21 (stereo unspecified) 2.17%, O=C(Nc1ccccc1Br)c1ncoc1-c1cccs1 2.95%, CCc1cc(C2CCCN2C(=O)NCc2ccc(F)cc2)on1 (stereo unspecified) 0.108%, Cc1ccc(NC(=O)Cc2sc(Nc3ccc(C)cc3)nc2O)cc1 25.6%

inhibition, active:
O=C(Nc1nnc(-c2cccc([N+](=O)[O-])c2)o1)C1CCN(S(=O)(=O)c2ccc3c(c2)CCC3)CC1 46.7%, O=C(NCCc1ccccc1)c1ccc2c(=O)n(Cc3ccco3)c(=O)n(Cc3cccc([N+](=O)[O-])c3)c2c1 73.1%, O=S(=O)(Nc1cccc(O)c1)c1ccc2oc3ccc(S(=O)(=O)Nc4cccc(O)c4)cc3c2c1 54.6%, CCc1cccc(C)c1NC(=O)Cn1nc2ccc(C(=O)NCc3ccccc3)cn2c1=O 36%, Cc1c(-c2nn3c(-c4ccco4)nnc3s2)cccc1[N+](=O)[O-] 50.9%, Cc1ccc(NC(=O)CCOc2ccccc2)cc1S(=O)(=O)Nc1ccccc1Cl 30.4%, CCOc1ccc2c(c1)c(=O)c(C(=O)c1ccccc1)cn2CC(=O)Nc1ccc(OC)cc1 59.7%, Cc1cc(O)c(=O)cc2c1C[C@H]1CC(C)(C)/C=C/C[C@@]3(C)Oc4cc(=O)c(O)cc(C)c4C[C@@H]3C[C@H](O)[C@]1(C)O2 39.9%, COc1cccc(NC(=O)C(Sc2cccc(NC(=O)c3ccccc3F)c2)c2ccccc2)c1 (stereo unspecified) 32.4%
